According to PMC7862700, “An all-to-all approach to the identification of sequence-specific readers for epigenetic DNA modifications on cytosine”:

Experiments:
Experiment in all cases: DAPPL (digital affinity profiling via proximity ligation, sequencing); 10 mM Tris-HCl pH 7.5, 50 mM NaCl, 1 mM DTT, 4% glycerol, room temperature, 30 min; GST-TFs on glutathione beads, 16-mer random dsDNA library, 0.1% formaldehyde crosslink after washing; high values mean tight binding
[1] = target: T1, FEV (Homo sapiens, UniProt Q99581 1-238); details: protein: recombinant; tags: N-terminal GST; dsDNA, one strand shown
T1 sequence: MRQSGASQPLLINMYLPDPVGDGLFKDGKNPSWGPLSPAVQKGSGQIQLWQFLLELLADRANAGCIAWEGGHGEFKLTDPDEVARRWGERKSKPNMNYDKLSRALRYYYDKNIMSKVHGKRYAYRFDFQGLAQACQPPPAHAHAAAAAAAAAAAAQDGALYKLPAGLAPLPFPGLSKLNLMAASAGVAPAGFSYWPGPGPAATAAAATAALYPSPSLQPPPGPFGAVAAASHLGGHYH
How it was run: (§1)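 Human transcription factors carrying a GST fusion were produced in yeast, bound to glutathione beads, tagged with DNA barcodes and pooled together with a tag-only sample. Each pool was held with 200 nmole of a random double-stranded 16-mer DNA library in Tris/NaCl/DTT/glycerol buffer for 30 min at room temperature, then washed, crosslinked in 0.1% formaldehyde, proximity-ligated with BsaI/T4 ligase (1 h, 37 °C), PCR-amplified and sequenced on an Illumina NextSeq500. Binding signal is the read frequency of each hexamer for a given factor divided by its frequency in the tag-only sample.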

[2] = target: ETV5 (Homo sapiens, UniProt P41161 1-510); details: protein: recombinant; tags: N-terminal GST; dsDNA, one strand shown
How it was run: as §1

[3] = target: HSF1 (Homo sapiens, UniProt Q00613 1-529); details: protein: recombinant; tags: N-terminal GST; chain copies: 3; dsDNA, one strand shown
How it was run: as §1

[4] = target: T2, SPIC (Homo sapiens, UniProt Q8N5J4 1-248); details: protein: recombinant; tags: N-terminal GST; dsDNA, one strand shown
T2 sequence: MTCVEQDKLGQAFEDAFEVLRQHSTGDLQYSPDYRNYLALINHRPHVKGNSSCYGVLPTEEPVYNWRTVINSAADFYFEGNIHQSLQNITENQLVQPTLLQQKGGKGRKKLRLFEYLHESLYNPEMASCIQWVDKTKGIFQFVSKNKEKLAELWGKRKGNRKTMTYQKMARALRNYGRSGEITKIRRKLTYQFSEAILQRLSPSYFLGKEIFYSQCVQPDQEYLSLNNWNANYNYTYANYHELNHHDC
How it was run: as §1

[5] = target: ELF4 (Homo sapiens, UniProt Q99607 1-663); details: protein: recombinant; tags: N-terminal GST; dsDNA, one strand shown
How it was run: as §1

[6] = target: T3, ELK4 (Homo sapiens, UniProt P28324-2 1-405); details: protein: recombinant; tags: N-terminal GST; dsDNA, one strand shown
T3 sequence: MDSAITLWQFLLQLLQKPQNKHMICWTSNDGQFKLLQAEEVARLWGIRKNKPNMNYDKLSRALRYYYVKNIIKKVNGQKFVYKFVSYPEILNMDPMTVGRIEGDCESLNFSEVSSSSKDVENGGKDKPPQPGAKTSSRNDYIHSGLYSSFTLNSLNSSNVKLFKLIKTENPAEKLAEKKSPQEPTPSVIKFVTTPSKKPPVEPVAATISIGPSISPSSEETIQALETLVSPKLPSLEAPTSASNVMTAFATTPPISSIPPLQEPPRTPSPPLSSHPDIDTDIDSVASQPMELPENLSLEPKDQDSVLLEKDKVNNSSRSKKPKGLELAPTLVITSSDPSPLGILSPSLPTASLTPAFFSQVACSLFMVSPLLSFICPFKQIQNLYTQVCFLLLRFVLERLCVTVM
How it was run: as §1

[7] = target: T4, ETV2 (Homo sapiens, UniProt O00321 1-342); details: protein: recombinant; tags: N-terminal GST; dsDNA, one strand shown
T4 sequence: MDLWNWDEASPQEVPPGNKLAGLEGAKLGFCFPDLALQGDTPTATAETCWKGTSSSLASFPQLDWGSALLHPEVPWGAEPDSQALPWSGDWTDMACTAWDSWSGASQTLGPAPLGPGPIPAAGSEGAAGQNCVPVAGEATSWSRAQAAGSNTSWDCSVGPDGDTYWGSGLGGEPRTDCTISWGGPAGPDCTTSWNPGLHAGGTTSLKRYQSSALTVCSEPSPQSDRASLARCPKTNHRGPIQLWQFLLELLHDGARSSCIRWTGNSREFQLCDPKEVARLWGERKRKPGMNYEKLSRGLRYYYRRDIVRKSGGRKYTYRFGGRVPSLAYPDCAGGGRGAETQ
How it was run: as §1

[8] = target: T5, ELF3 (Homo sapiens, UniProt P78545 1-371); details: protein: recombinant; tags: N-terminal GST; dsDNA, one strand shown
T5 sequence: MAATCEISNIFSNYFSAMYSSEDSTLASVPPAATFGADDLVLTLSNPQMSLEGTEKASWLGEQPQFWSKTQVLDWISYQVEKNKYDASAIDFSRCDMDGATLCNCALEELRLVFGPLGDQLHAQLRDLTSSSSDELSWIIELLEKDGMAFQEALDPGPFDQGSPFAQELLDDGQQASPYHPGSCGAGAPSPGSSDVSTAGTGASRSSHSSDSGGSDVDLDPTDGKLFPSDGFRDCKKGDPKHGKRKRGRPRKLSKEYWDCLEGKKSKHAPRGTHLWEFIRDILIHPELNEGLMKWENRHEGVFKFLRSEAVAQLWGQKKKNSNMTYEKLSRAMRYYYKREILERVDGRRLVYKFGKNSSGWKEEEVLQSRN
How it was run: as §1

[9] = target: CRX (Homo sapiens, UniProt O43186 1-299); details: protein: recombinant; tags: N-terminal GST; dsDNA, one strand shown
How it was run: as §1

[10] = target: ETV1 (Homo sapiens, UniProt P50549 1-477); details: protein: recombinant; tags: N-terminal GST; dsDNA, one strand shown
How it was run: as §1

[11] = target: T6, ERF (Homo sapiens, UniProt P50548 1-548); details: protein: recombinant; tags: N-terminal GST; dsDNA, one strand shown
T6 sequence: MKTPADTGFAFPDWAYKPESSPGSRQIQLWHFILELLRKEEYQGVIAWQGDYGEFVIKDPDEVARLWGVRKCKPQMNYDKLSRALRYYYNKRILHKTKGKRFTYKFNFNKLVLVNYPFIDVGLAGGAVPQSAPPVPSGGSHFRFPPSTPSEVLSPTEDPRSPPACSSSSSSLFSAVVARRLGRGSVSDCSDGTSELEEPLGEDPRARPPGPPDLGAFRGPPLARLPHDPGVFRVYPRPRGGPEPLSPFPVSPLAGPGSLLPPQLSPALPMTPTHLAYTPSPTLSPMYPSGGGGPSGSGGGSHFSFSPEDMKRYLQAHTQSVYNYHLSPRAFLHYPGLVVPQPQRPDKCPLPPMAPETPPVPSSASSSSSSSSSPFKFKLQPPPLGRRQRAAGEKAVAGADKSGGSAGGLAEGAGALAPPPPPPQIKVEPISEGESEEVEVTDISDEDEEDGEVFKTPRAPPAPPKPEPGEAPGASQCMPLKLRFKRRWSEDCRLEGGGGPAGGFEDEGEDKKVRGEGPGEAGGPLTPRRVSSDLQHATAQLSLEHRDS
How it was run: as §1

[12] = target: T7, ETV3L (Homo sapiens, UniProt Q6ZN32 1-361); details: protein: recombinant; tags: N-terminal GST; dsDNA, one strand shown
T7 sequence: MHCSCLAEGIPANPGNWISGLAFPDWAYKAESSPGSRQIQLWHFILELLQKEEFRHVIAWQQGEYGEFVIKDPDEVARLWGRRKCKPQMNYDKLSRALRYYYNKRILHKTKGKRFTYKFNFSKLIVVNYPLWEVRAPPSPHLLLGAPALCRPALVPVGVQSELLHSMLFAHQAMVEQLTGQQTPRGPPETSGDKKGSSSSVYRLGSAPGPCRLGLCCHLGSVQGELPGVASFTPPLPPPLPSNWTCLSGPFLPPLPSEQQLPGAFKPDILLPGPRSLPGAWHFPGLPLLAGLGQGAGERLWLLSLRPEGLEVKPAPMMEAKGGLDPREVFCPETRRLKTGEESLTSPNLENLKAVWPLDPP
How it was run: as §1

[13] = target: T8, ETS2 (Homo sapiens, UniProt P15036 1-469); details: protein: recombinant; tags: N-terminal GST; dsDNA, one strand shown
T8 sequence: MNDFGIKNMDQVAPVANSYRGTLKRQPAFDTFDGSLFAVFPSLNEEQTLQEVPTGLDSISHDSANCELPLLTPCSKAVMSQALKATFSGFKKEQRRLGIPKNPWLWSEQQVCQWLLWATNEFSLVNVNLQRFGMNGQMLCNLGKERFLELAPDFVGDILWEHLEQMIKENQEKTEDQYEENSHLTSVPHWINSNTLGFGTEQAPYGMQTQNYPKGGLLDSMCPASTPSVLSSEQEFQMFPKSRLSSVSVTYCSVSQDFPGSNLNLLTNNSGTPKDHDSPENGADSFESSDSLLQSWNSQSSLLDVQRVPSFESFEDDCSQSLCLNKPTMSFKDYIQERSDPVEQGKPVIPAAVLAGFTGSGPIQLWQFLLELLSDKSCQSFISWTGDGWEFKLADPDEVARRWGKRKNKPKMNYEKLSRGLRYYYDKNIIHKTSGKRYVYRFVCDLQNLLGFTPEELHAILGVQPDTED
How it was run: as §1

[14] = target: T9, SPDEF (Homo sapiens, UniProt O95238 1-335); details: protein: recombinant; tags: N-terminal GST; dsDNA, one strand shown
T9 sequence: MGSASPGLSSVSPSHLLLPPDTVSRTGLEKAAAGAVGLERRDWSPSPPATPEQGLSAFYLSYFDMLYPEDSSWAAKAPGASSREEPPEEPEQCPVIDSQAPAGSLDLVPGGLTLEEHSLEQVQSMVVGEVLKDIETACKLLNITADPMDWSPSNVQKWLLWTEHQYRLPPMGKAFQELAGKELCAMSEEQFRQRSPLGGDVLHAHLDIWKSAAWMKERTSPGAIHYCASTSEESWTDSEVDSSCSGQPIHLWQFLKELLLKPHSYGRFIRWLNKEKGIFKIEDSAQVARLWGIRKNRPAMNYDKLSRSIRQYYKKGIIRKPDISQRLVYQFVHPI
How it was run: as §1

[15] = target: T10, ETV7 (Homo sapiens, UniProt Q9Y603 1-341); details: protein: recombinant; tags: N-terminal GST; dsDNA, one strand shown
T10 sequence: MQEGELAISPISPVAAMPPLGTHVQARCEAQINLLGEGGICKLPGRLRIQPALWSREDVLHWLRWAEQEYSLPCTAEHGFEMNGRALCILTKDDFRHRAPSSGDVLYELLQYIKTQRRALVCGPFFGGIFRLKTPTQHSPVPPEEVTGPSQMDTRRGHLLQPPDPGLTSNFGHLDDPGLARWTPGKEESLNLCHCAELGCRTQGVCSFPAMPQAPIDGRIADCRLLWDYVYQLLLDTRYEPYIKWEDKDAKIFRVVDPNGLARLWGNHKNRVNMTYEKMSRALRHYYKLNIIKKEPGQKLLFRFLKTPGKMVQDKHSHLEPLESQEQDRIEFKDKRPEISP
How it was run: as §1

[16] = target: T11, ELF5 (Homo sapiens, UniProt Q9UKW6-2 1-255); details: protein: recombinant; tags: N-terminal GST; dsDNA, one strand shown
T11 sequence: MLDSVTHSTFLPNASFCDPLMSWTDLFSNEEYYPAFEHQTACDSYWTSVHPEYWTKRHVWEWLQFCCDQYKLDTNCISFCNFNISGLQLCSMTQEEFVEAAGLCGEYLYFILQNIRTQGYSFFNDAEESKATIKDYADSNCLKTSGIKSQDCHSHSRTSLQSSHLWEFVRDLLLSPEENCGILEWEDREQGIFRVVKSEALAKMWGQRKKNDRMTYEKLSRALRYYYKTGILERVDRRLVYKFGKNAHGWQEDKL
How it was run: as §1

[17] = target: T12, ETV3 (Homo sapiens, UniProt P41162-2 1-143); details: protein: recombinant; tags: N-terminal GST; dsDNA, one strand shown
T12 sequence: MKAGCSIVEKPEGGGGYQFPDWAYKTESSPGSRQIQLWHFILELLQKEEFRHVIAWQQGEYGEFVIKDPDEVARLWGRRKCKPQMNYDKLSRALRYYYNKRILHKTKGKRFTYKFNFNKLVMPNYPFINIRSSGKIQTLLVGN
How it was run: as §1

[18] = target: ETV6 (Homo sapiens, UniProt P41212 1-452); details: protein: recombinant; tags: N-terminal GST; dsDNA, one strand shown
How it was run: as §1

Sequence of HSF1 (Q00613 whole entry): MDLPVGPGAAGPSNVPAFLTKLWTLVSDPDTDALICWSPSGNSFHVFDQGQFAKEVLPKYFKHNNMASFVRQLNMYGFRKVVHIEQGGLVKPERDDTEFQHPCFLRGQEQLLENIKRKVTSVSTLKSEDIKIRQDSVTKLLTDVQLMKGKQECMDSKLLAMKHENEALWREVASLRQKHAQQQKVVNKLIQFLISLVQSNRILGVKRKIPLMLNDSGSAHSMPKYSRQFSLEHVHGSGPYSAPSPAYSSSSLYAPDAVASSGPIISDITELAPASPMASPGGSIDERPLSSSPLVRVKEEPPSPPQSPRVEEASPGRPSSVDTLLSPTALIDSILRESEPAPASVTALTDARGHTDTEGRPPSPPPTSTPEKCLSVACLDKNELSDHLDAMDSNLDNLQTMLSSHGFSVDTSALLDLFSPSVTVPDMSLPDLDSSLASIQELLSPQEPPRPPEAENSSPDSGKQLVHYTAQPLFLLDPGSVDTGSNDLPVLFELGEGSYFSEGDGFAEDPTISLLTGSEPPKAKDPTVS
Sequence of ETV5 (P41161 whole entry): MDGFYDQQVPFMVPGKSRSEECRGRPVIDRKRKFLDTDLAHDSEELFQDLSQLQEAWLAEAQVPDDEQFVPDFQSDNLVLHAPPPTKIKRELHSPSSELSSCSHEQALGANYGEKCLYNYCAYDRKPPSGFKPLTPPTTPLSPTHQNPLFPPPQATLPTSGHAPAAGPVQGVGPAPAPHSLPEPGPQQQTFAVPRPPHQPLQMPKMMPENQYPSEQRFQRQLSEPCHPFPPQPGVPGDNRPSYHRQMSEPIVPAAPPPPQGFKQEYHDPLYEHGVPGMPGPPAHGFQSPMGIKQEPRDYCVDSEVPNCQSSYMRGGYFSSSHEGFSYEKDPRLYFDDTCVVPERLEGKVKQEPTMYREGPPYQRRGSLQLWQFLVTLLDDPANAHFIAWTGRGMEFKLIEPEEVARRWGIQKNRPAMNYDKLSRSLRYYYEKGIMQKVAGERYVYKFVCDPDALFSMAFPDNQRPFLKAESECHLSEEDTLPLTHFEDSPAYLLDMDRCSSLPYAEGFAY
Sequence of CRX (O43186 whole entry): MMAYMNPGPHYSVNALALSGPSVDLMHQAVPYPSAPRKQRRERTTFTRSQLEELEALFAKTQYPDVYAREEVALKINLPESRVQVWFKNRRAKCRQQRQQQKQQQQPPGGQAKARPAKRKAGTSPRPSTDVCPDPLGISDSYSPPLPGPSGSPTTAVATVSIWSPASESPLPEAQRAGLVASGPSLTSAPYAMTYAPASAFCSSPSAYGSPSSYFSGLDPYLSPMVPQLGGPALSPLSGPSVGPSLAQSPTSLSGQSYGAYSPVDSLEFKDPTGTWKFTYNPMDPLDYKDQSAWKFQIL
Sequence of ELF4 (Q99607 whole entry): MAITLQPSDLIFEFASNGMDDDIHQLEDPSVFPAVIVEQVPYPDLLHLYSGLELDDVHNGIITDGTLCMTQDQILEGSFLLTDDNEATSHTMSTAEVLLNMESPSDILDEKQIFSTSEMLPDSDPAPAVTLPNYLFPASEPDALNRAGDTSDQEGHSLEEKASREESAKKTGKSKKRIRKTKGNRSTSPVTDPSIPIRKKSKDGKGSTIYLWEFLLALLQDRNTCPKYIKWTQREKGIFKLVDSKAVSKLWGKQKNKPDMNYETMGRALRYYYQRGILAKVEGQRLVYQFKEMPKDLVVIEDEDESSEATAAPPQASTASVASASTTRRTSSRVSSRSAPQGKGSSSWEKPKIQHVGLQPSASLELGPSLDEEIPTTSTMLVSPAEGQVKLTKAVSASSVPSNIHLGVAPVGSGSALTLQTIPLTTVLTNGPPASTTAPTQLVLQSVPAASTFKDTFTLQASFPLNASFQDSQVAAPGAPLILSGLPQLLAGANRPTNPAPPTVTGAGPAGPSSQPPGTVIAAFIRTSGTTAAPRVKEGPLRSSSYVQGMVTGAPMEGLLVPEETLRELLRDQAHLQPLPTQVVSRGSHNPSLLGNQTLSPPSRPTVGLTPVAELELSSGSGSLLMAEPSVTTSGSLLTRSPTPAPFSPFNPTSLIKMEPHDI
Sequence of ETV6 (P41212 whole entry): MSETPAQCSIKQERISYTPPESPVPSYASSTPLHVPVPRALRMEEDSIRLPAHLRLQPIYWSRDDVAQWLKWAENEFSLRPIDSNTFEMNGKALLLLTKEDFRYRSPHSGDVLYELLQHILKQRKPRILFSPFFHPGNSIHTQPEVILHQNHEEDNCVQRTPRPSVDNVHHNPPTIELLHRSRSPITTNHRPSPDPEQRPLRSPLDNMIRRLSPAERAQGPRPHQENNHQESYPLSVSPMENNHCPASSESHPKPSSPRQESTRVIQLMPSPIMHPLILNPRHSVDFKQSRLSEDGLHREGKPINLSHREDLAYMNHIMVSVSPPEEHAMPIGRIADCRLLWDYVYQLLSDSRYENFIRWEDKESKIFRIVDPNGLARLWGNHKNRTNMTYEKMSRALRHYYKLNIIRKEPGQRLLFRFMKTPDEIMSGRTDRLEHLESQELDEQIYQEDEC
Sequence of ETV1 (P50549 whole entry): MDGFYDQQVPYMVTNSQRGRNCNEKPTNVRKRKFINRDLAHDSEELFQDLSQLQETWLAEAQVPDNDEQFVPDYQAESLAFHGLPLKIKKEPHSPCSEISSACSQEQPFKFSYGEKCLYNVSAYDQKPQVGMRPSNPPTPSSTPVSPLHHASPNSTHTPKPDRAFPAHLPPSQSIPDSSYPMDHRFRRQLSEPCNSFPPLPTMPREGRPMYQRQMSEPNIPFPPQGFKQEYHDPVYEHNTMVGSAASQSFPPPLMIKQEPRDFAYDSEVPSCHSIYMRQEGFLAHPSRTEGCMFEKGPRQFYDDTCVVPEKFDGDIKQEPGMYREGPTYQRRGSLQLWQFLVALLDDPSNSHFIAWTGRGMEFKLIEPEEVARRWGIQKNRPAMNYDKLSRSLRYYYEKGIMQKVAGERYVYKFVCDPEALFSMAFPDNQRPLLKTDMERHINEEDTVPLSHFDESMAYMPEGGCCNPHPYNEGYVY

TCTTAA
binding signal [1]: 1.24 fold enrichment (6-mer frequency, TF over GST control) | binding signal [2]: 1.2 fold enrichment (6-mer frequency, TF over GST control) | binding signal [3]: 1.88 fold enrichment (6-mer frequency, TF over GST control) | binding signal [4]: 1.2 fold enrichment (6-mer frequency, TF over GST control) | binding signal [5]: 1.19 fold enrichment (6-mer frequency, TF over GST control) | binding signal [6]: 1.18 fold enrichment (6-mer frequency, TF over GST control) | binding signal [7]: 1.25 fold enrichment (6-mer frequency, TF over GST control) | binding signal [8]: 1.24 fold enrichment (6-mer frequency, TF over GST control) | binding signal [9]: 2.69 fold enrichment (6-mer frequency, TF over GST control) | binding signal [10]: 1.12 fold enrichment (6-mer frequency, TF over GST control) | binding signal [11]: 1.19 fold enrichment (6-mer frequency, TF over GST control) | binding signal [12]: 1.37 fold enrichment (6-mer frequency, TF over GST control) | binding signal [13]: 1.22 fold enrichment (6-mer frequency, TF over GST control) | binding signal [14]: 1.28 fold enrichment (6-mer frequency, TF over GST control) | binding signal [15]: 1.27 fold enrichment (6-mer frequency, TF over GST control) | binding signal [16]: 1.2 fold enrichment (6-mer frequency, TF over GST control) | binding signal [17]: 1.23 fold enrichment (6-mer frequency, TF over GST control) | binding signal [18]: 1.26 fold enrichment (6-mer frequency, TF over GST control)
